From PubChem
BLM helicase inh = qHTS Assay for Inhibitors of Bloom's syndrome helicase (BLM); recombinant BLM DNA unwinding, fluorescence dequenching; Potency, µM (titrated, usually from 56.1 µM), for the others: top-dose activity change, negative = inhibition, most hits filed as inhibitors; hit rate 0.2% among 350,000;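 further: plate controls were vehicle for no effect and no enzyme for full effect; nearly all actives have a fitted effect of over 35% in size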
KAT2A inh = qHTS Assay for Inhibitors of GCN5L2; AID 504327, 2011; Potency, µM (top dose mostly 58.9 µM), for inactives: at the top dose activity change, negative = inhibition, actives largely listed as inhibitors; hit rate 0.21% among 390,000; Histone acetyltransferase KAT2A (Homo sapiens), Q92830; GCN5L2 HAT assay, ThioGlo1 CoA-SH fluorescence
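Fluorescence readout, Ex340nm/Em540nm: ThioGlo1 (50uM final) reacts with free CoA thiol released as 20nM GCN5L2 acetylates H3(1-25) peptide (75uM) using acetyl-CoA (70uM). Compound and enzyme sat 15 min beforehand; 20 min room-temperature reaction.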
KDM4E inh = qHTS Assay for Inhibitors of Human Jumonji Domain Containing 2E (JMJD2E); JMJD2E catalytic domain, FDH-coupled NADH fluorescence (FDH is formaldehyde dehydrogenase); Potency, µM (titrated, usually from 57.1 µM), for inactives: at the top dose activity change, negative = inhibition, hits mostly inhibitors; hit rate 1.6% among 230,000; active means well fitted inhibition curve with a large enough effect, not every such curve was filed as active; inconclusive means small, poorly fitted or top-dose-only effect, or another doubt; inactive means no such curve, though single readings can be large or run the other way;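 further: 0% = wells with enzyme and -100% = buffer wells without enzyme; nearly all actives have a fitted effect of over 50% in size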
APE1 inh = qHTS Assay for Inhibitors of the Human Apurinic/apyrimidinic Endonuclease 1 (APE1); DNA repair nuclease/redox regulator APEX1 (Homo sapiens), P27695; recombinant APE1, TAMRA/BHQ-2 abasic DNA cleavage fluorescence; Potency, µM (top dose mostly 65.8 µM), for inactives: at the highest dose activity change, negative = inhibition, hits mostly inhibitors; hit rate 0.35% among 350,000;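 further: plate controls were vehicle for no effect and reference inhibitor for full effect; nearly all actives have a fitted effect of over 55% in size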
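Readout is kinetic fluorescence (ex 525, em 598 nm) from cleavage of 50 nM TAMRA/BHQ-2 THF abasic duplex by 0.75 nM APE1, compound added 15 min beforehand at RT.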
L3MBTL1 block = qHTS Assay for the Inhibitors of L3MBTL1; AlphaScreen L3MBTL1–H3K9me1 peptide binding; Potency, µM (doses to about 57.1 µM), inactives show at the highest dose activity, negative = inhibition, usual class: inhibitors; hit rate 0.66% among 230,000; AID 485360, 2010; further: nearly all actives have a fitted effect of over 60% in size
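AlphaScreen proximity signal between nickel-chelate acceptor and streptavidin donor beads (final 10 ug/mL) reports binding of 50 nM L3MBTL1 to 75 nM biotin-H3 K9me1 peptide; complex incubated with compounds 30 min at room temperature; cefsulodin titration as control.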
RECQ1 inh = qHTS Assay for Inhibitors of RecQ-Like Dna Helicase 1 (RECQ1) | ATP-dependent DNA helicase Q1 (Homo sapiens), P46063 | RECQ1 DNA unwinding, red fluorescence kinetic read | Potency, µM (titrated, usually from 57.3 µM), for inactives: at the highest dose activity, negative = inhibition, usual class: inhibitors | hit rate 0.54% among 240,000 | AID 2549, 2010;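 further: plate controls were vehicle for no effect and no enzyme for full effect; nearly all actives have a fitted effect of over 30% in size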
Target sequence (P46063 whole entry, looked up): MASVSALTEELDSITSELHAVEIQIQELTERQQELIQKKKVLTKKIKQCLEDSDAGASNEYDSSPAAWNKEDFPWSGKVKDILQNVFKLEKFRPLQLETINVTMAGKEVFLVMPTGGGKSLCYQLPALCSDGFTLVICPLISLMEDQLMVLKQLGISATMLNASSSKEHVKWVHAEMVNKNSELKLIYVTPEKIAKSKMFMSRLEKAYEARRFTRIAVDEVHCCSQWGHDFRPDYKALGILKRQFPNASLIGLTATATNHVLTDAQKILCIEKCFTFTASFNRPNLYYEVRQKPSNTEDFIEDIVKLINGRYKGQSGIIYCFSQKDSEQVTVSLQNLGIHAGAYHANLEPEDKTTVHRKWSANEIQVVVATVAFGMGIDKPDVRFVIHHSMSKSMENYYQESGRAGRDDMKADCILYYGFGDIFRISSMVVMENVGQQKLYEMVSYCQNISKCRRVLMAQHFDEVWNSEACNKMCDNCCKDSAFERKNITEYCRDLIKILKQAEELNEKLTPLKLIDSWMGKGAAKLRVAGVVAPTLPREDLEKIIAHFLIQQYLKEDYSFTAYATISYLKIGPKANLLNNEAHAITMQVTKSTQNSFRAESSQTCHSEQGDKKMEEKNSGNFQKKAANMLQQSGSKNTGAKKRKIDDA
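50 nM RECQ1T1 preincubated 15 min with compound in Tris pH 8.0 buffer with MgCl2, DTT, Tween-20 and 2.5 ug/ml poly(dI-dC); started with 200 nM TAMRA/BHQ-2 forked duplex and 2 mM ATP. Unwinding read as fluorescence (525/598 nm), two reads 2 h apart.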
* = called active by the depositor; i = inactive; ? = inconclusive; · = not tested or not shown; ! = not active in a repeat; [ ] = remark or other dose. This excerpt belongs to a sample that is enriched for hits. Unless noted, the call rests on the fitted dose curve; in most records, active means well fitted curve in the direction sought with a large enough effect; inconclusive means small, poorly fitted or top-dose-only effect, or another doubt; inactive means no such curve, though single readings can be large; an effect the other way counts as inactive or inconclusive. Unless noted, on the % scale 0 is the no-effect control and ±100 the full control effect; potency means the concentration at half of the fitted maximal effect.

SMILES	BLM helicase inh	KAT2A inh	KDM4E inh	APE1 inh	L3MBTL1 block	RECQ1 inh
C=CCSc1nnc(NC(=O)CSc2nc(CCC)cc(=O)[nH]2)s1	4.0%	-8.4%	5.8%	5.5%	-8.2%	-13.1%
CCNc1nc(NCC)n2c(SCC(=O)Nc3ccc(C)c(C)c3)nnc2n1	·	-15.7%	·	?	28.2µM*	·
O=C(c1ccc2ncsc2c1)N1CCCCC1	0.6%	-9.8%	·	36.7%	·	·
CCc1ccc(NC(=O)Cn2cc([N+](=O)[O-])nc2C)cc1	-0.5%	-6.5%	·	23.5%	1.1%	·
Cc1nc(S/C(=C/c2ccc(-c3cc(Cl)ccc3C)o2)C(=O)O)n[nH]1	1.6%	-7.4%	5.01µM*	1.1%	2.8%	-4.3%
Cc1cc(N2C(=O)C=CC2=O)c([N+](=O)[O-])cc1C	-1.9%	20µM*	0.6%	-1.7%	-9.5%	-1.5%
COc1ccc(C(=O)COC(=O)c2ccccc2O)c(OC)c1	·	?	·	-14.9%	8.91µM*	·
CCOc1ccccc1CNC(=O)CCCn1c(=O)c2cccn2c2ccc(F)cc21	-5.2%	-15.6%	·	·	·	·
CN(C)CCCNc1c2ccccc2nc2ccccc12	169.1%	-11.9%	·	9.47µM*	·	·
CN(c1ccc(OCC(=O)OCC(=O)Nc2ccc(Br)cc2)cc1)S(=O)(=O)c1cccs1	-5.2%	-12.4%	-7.1%	-7.1%	1.7%	-13.6%
CC(c1ccccc1)C1C(C#N)=C(N)SC(N)=C1C#N (centres undefined)	-8.4%	-5.7%	?	13.4%	-3.0%	-4.2%
CCCC(=O)Nc1ccc(NC(=O)c2ccccn2)cn1	1.9%	-2.6%	2.5%	1.6%	3.4%	i
COc1ccc2[nH]c3c(c2c1)CCN1C(=O)C(CC(=O)NC(C)(C)C)C[C@H](C(=O)N2CCCCC2)[C@@]31CCc1ccccc1 (some centres undefined)	·	-13.2%	·	22.0%	-1.5%	·
CCN(CC)S(=O)(=O)c1ccc(N2CCOCC2)c(NC(=O)c2cc(-c3ccccn3)nc3ccccc23)c1	-6.0%	-0.1%	12.6µM*	-4.9%	-2.7%	1.9%
CC(=C/C(=O)O)/C=C/c1ccc(Cl)o1	85.3%	-3.1%	?	-3.0%	10µM*	-2.7%
CCCSc1ncc(Cl)c(C(=O)NCc2ccc(OC)cc2)n1	0.0%	-5.3%	·	·	·	·
COc1ccc2c(c1)c(=O)oc1cc(OCC(=O)NC3CC3)ccc12	-5.4%	-2.7%	?	?	8.0%[11.4 µM]	i
CCCCCC(=O)N1CC2(CC(c3cccc(NC(=O)[C@@H]4CCC(=O)N4)c3)=NO2)C[C@@H]1C(N)=O (some centres undefined)	0.1%	-8.3%	-3.5%	16.4%	·	?
O=C(O)c1cccc(N2C(=O)c3cc([N+](=O)[O-])cc4cc([N+](=O)[O-])cc(c34)C2=O)c1	-13.0%	?	·	-44.9%	31.6µM*	·
CCCCCCCCCCCCCCSCC(=O)O	·	10µM*	-4.4%	-7.6%	·	-7.9%
CC1CCC2C(=O)N3CCCC3C(=O)N2C1c1ccc(Br)cc1 (centres undefined)	2.0%[12.4 µM]	·	·	-7.1%[12.4 µM]	·	3.9%[11.5 µM]
COc1ccc2[nH]c(C(=O)O)c(CCNC(C)=O)c2c1	-2.1%	2.8%	?	3.5%	4.0%	6.1%
S=c1[nH]nc(-c2ccc(Cl)cc2)n1/N=C/C=C/c1ccco1	?	-24.6%	?	?	28.2µM*	?
Nc1ccn([C@@H]2O[C@H](CO)[C@@H](O)[C@@H]2O)c(=O)n1	-11.7%	-2.1%	0.891µM*!	1.5%	6.0%	-2.2%
CCOc1ccc(C(=O)NCCC(=O)NCCCC(=O)O)cc1	-0.3%	-3.8%	2.7%	-0.6%	·	i
SMILES	BLM helicase inh	KAT2A inh	KDM4E inh	APE1 inh	L3MBTL1 block	RECQ1 inh
CC1(OC(=O)CCc2ccccc2)C(=O)C=C2C=C(c3ccc(C#N)cc3)N(CCN3CCOCC3)C=C2C1=O (centres undefined)	-15.1%[12.4 µM]	-13.5%	12.6µM*	5.3%[12.4 µM]	·	-8.8%[11.5 µM]
Cc1ccc2ccc(C(Nc3cccc(C(F)(F)F)c3)c3cccnc3)c(O)c2n1 (centres undefined)	-14.1%	-12.7%	?	-5.8%	6.1%	-12.3%
Cc1c(C(=O)O)c(O)cc2c1C(=O)c1c(O)c([C@@H]3O[C@H](CO)[C@@H](O)[C@H](O)[C@H]3O)c(O)c(O)c1C2=O	·	-8.5%	·	14.1µM*!	10µM*	·
O=C(Cc1cccs1)N/N=C/C=C\c1ccco1	-15.1%	16.2%	?	-7.0%	-20.7%	?
COc1cc(/C=C/C(=O)CC(=O)/C=C/c2ccc(O)c(OC)c2)ccc1O	-11.9%	-10.4%	35.5µM*	-4.8%	-23.6%	-15.9%
O=c1cc(-c2cc(O)c(O)c(O)c2)oc2cc(O)cc(O)c12	?	-15.3%	10µM*	?	·	?
COc1ccc(NC(=O)COC(=O)c2cc3c(s2)CCC3)cc1	·	-20.2%	·	5.32µM*	?	·
CC(C)Cn1c(N)c(C(=O)COC(=O)c2cc(-c3ccccc3)nc3ccccc23)c(=O)n(C)c1=O	-9.4%	-4.0%	-10.7%	-2.5%	-4.1%	-5.2%
Cc1ccc(C(=O)COC(=O)C2C3C=CC(C3)C2C(=O)OCC(=O)c2ccc(C)c(C)c2)cc1C (centres undefined)	-5.5%	0.794µM*	0.5%	-4.5%	3.5%	i
CCN1C(=O)[C@H]2[C@H]3[C@H](O)[C@H](O)C/C(=N/OC[C@@H](C)[C@H](OCc4ccccc4)C(C)C)[C@@H]3CC[C@@H]2C1=O	1.1%[12.4 µM]	·	·	20.1%[12.4 µM]	·	i[11.5 µM]
Oc1cc2c(c(Cl)c1O)CCNCC2c1ccccc1 (centres undefined)	·	-2.7%	12.6µM*	0.1%	·	-17.2%
C[C@@H]1/C=C\CC(=O)OC[C@H]2O[C@@H](C=C[C@@H]2O)[C@H](C)/C=C\CC(=O)OC1	-2.1%[12.4 µM]	·	·	13.0%[12.4 µM]	·	-0.8%[11.5 µM]
CC(=O)Nc1ccc(SCC(c2ccccc2)N2CCN(C)CCC2=O)cc1 (centres undefined)	3.5%	·	·	20.4%	·	-12.2%
CCCCCCCCCCCCCCCCCCc1ccc(C(=O)/C=C/C(=O)O)cc1	·	-4.0%	·	?	·	?
CCc1c(C)c2cc(Cl)c(O)c(CN(C)C)c2oc1=O	-1.6%	28.2µM*	?	6.6%	-0.1%	i
NS(=O)(=O)c1ccc(N/N=C2/CCCCC2C2CCCCC2)c([N+](=O)[O-])c1 (centres undefined)	-15.6%	-14.8%	1.0%	-5.3%	?	2µM*
CCOC(=O)C1=C(C)N(c2ccccc2)C(=O)/C1=C\c1ccc(O)c(OC)c1	-1.1%	?	4.47µM*	-2.6%	·	-17.1%
COc1ccc(-c2nnc3n2N=C(c2ccc(OC)c(OC)c2)CS3)cc1	0.8%	·	·	10.0%	·	i
COc1ccc(Cc2nnc(N/N=C/c3ccc(O)cc3O)[nH]c2=O)cc1OC	-13.4%	-0.7%	-0.5%	-3.2%	3.55µM*	2.6%
